Bioassay records deposited in PubChem by National Center for Advancing Translational Sciences (NCATS).
GBA mod = modulators of human glucocerebrosidase. purified enzyme, resorufin glucoside fluorescence (screen aimed at inhibitors), 20 min. Potency, µM. actives 1.1% (n = 48,000). AID 360; in the data active means potency below about 15 µM; inconclusive means mostly about 16 µM to 33 µM;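 further: the screen sought inhibitors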
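Compounds titrated against 0.2 nM normal enzyme, 30 uM resorufin beta-D-glucopyranoside substrate, citrate/phosphate buffer with taurocholate and tween-20, pH 5.9. Reaction ran 20 min at room temperature; fluorescence (Ex 548/Em 600) gave AC50.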
AID923 = qHTS Assay for Allosteric/Competitive Inhibitors of Caspase-1: Spectroscopic Profiling in AFC Spectral Region; Potency, µM (highest dose often 57.5 µM), usual class: activators; compound fluorescence, AFC spectral region (405/520 nm); actives 1.1% (n = 75,000)
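Compound autofluorescence profiled at 405 nm ex/520 nm em during kinetic caspase 1 run (50 nM enzyme, 5 uM Ac-WEHD-AFC, HEPES pH 7.5, 10 mM DTT). Titration up to 57 uM; baseline from regression intercept, normalized to AFC standard curve.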
A350 fluor = A350 region autofluorescence; Compound autofluorescence, 340/450 nm, Alexa 350 dye-equivalents; hits give high values; max dye-equivalent concentration, M; actives 11% (n = 59,000); AID 590; in the data active means max dye-equivalent concentration above about 10 nM; inconclusive means mostly about 1.1 nM to 9.6 nM
HADH2 inhib = inhibitors of human HADH2 dehydrogenase; Q99714; actives 3.4% (n = 73,000); recombinant HADH2, NADH fluorescence, beta-hydroxybutyryl-CoA; Potency, µM (titrated, usually from 57.1 µM), usual class: inhibitors; AID 886; further: nearly all actives have a fitted effect of over 60% in size
Target sequence (Q99714 whole entry, looked up, one chain of several): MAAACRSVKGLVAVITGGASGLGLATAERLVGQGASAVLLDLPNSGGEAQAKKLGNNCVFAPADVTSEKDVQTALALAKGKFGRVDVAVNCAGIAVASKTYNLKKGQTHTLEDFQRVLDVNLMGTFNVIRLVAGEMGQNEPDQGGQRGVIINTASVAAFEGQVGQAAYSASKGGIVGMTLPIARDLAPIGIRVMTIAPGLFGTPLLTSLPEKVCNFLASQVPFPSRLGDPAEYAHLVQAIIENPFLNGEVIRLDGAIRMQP
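His-tagged recombinant enzyme from E. coli, 20 nM, preincubated 15 min RT with compound; reaction started with 1 mM NAD+ and 90 uM beta-hydroxybutyryl-CoA in 100 mM Tris-HCl pH 9.0. NADH fluorescence (ex 360/em 450) read over 4 min; last-minus-first difference.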
HSD17B inh = inhibitors of human HSD17B10 dehydrogenase; Q99714; recombinant HSD17B10, NADH fluorescence kinetic; Potency, µM (highest dose often 57.1 µM), actives largely listed as inhibitors; actives 7.6% (n = 75,000);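 further: the protocol describes HADH2 (HSD17B10) and not the HSD17B4 of the title; nearly all actives have a fitted effect of over 70% in size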
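Enzyme plus compound, 15 min room temperature; substrate mix added (NAD+ 1 mM, beta-hydroxybutyryl-CoA 90 uM final); plates read kinetically for NADH fluorescence. HADH2 was His-tagged, E. coli-derived, 20 nM.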
4MU fluor = compounds fluorescent in 4-MU spectral region | compound autofluorescence, 340/450 nm, 4-MU equivalents; hits give high values | actives 11% (n = 59,000) | max dye-equivalent concentration, M; in the data active means max dye-equivalent concentration above about 10 nM; inconclusive means mostly about 1.1 nM to 9.6 nM
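Intrinsic fluorescence at 340/450 nm (ex/em) was read after 15 min at room temperature in pH 8.0, 100 mM Tris. Each compound concentration expressed as 4-MU-equivalent concentration from a six-point 4-MU standard series on each plate.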
Hits are given with their value; n = inactive; u = inconclusive; x = no result shown; [ ] = dose if it differs, or a comment. Only some compounds are listed: those with a hit (about 13% of all), similar ones and a draw of the others. Unless noted, the call rests on the fitted dose curve; in most records, active means well fitted curve in the direction sought with a large enough effect; inconclusive means small, poorly fitted or top-dose-only effect, or another doubt; inactive means no such curve, though single readings can be large; an effect the other way counts as inactive or inconclusive.

SMILES	GBA mod	AID923	A350 fluor	HADH2 inhib	HSD17B inh	4MU fluor
O=C(O)CC(NCc1ccco1)C(=O)OCCc1ccccc1 (stereo not given)	x	x	n	x	x	n
CCCCn1c2nc3ccccc3nc2c2c(=O)n(CC(C)C)cnc21	x	x	2e-08M	x	x	2.5e-08M
COC(=O)CNC(=O)Cc1c(F)cccc1Cl	n	n	n	n	n	n
CC1(NC[C@@H](O)COc2cccc3[nH]ccc23)CCC(C(C)(C)NC(=O)CBr)CC1 (stereo not given in full)	x	x	n	n	x	n
CN(C)CCn1c(C(=O)O)cc2ccccc21	n	n	u	n	n	u
C=CCSC[C@@H]1Nc2cc(Cl)c(S(N)(=O)=O)cc2S(=O)(=O)N1	x	n	u	n	n	u
Cc1noc(C)c1C(=O)N1CCN(CCc2ccccc2)CC1	n	n	1.9e-08M	n	n	1.7e-08M
CCCCn1c(=O)c2ccccc2c2ccccc2c1=O	n	n	n	n	n	n
COC(=O)c1ccc2nc(NC(=O)CN3C(=O)CCC3=O)sc2c1	n	n	1.52e-08M	25.1µM	n	1.28e-08M
CC1=C(C(=O)OCC2CCCO2)C(c2ccc(C)o2)C2=C(CC(c3ccc(F)cc3)CC2=O)N1 (stereo not given)	u	n	3.7e-08M	n	n	3.6e-08M
O=C(CCNC(=O)c1ccc(Br)o1)NCc1ccccn1	n	n	2.5e-08M	n	n	1.8e-08M
Cc1ccc2cc(C)c(SCC#N)nc2c1	n	n	1.3e-08M	n	n	1.3e-08M
COc1ccc(NC2=C(C(C)=O)C(c3ccc4c(c3)OCO4)C(C(C)=O)C(C)(O)C2)cc1 (stereo not given)	n	n	n	n	n	n
Cn1c(C(=O)NCCCN2CCCCCC2)cc2c(=O)n(C)c3ccccc3c21	x	n	x	n	25.1µM	x
O=C(CN(C(=O)CNS(=O)(=O)c1ccccc1)c1ccc2c(c1)OCCO2)NCc1ccco1	x	n	n	n	n	n
CN1CCc2c(sc3c2c(=O)n(-c2cccc(Cl)c2)c2nncn32)C1	n	n	u	n	n	n
COCCn1cc(C(=O)N2CCC(C)CC2)c2c3ccccc3n(C)c2c1=O	n	n	7.25e-07M	25.1µM	31.6µM	6.59e-07M
CC(C)Cn1cc(C(=O)N2CCOCC2)c2c3ccccc3n(C)c2c1=O	n	n	7.02e-07M	u	25.1µM	6.5e-07M
CCOC(=O)CN1CC23C=CC(O2)C(C(=O)NC2CCCC2)C3C1=O (stereo not given)	x	n	x	n	n	x
Cc1nc2cncc(Br)c2n1C	n	n	4.9e-08M	n	n	3.9e-08M
O=C(O)c1cn(-c2ccccc2)nc1-c1ccncc1	n	n	n	n	25µM	n
CC1(C)Cc2c(c(-c3ccccc3)[nH]c(=O)c2C#N)CO1	n	n	u	n	n	u
CCC(Sc1nc2cc(OC)c(OC)cc2c2nc(C)nn12)C(=O)NCc1ccco1 (stereo not given)	n	n	n	n	n	n
O=S(=O)(c1ccc2oc(-c3ccncc3)nc2c1)c1ccc2oc(-c3ccncc3)nc2c1	n	n	n	n	n	n
CCOCC(=O)Nc1ccc(-c2cn3cccnc3n2)cc1	n	n	5.7e-06M	n	3.2µM	5.5e-06M
SMILES	GBA mod	AID923	A350 fluor	HADH2 inhib	HSD17B inh	4MU fluor
COCCOC(=O)c1[nH]c2c(c1C)C(=O)CC(c1ccccc1)C2 (stereo not given)	n	n	n	n	n	n
CCOC(=O)COc1ccc2c(c1)C(=O)CC(C)(c1cccnc1)O2 (stereo not given)	n	n	2.1e-06M	n	32µM	1.5e-06M
CC(NC(=O)Nc1ncccn1)(C(F)(F)F)C(F)(F)F	x	x	n	x	x	n
COc1ccc2[nH]cc(CCNc3cc(-c4ccc5c(c4)OCO5)ncn3)c2c1	x	n	n	n	u	n
COc1cc2cc(CN(CCCO)S(=O)(=O)c3ccccc3Cl)c(=O)[nH]c2cc1OC	n	n	2.3e-07M	n	u	2.2e-07M
CCOc1ccc(OCC(=O)c2c(O)c3ccccc3oc2=O)cc1	n	n	n	u	16µM	n
